Screening results from PubChem BioAssay.
The list is not random: actives were taken first. Their share in the collection is about 3.6%.
Anthrax LF inh2: Bacillus anthracis LF protease inhibitors, primary screen, biochemical, multiplex microsphere, MLPCN library; Lethal factor (Bacillus anthracis), P15917; multiplex microsphere protease cleavage assay; inhibition, % at 10 µM; hit rate 0.12% among 360,000; also: plate controls were buffer without enzyme for full effect and enzyme alone for no effect
Target sequence (P15917 whole entry, looked up): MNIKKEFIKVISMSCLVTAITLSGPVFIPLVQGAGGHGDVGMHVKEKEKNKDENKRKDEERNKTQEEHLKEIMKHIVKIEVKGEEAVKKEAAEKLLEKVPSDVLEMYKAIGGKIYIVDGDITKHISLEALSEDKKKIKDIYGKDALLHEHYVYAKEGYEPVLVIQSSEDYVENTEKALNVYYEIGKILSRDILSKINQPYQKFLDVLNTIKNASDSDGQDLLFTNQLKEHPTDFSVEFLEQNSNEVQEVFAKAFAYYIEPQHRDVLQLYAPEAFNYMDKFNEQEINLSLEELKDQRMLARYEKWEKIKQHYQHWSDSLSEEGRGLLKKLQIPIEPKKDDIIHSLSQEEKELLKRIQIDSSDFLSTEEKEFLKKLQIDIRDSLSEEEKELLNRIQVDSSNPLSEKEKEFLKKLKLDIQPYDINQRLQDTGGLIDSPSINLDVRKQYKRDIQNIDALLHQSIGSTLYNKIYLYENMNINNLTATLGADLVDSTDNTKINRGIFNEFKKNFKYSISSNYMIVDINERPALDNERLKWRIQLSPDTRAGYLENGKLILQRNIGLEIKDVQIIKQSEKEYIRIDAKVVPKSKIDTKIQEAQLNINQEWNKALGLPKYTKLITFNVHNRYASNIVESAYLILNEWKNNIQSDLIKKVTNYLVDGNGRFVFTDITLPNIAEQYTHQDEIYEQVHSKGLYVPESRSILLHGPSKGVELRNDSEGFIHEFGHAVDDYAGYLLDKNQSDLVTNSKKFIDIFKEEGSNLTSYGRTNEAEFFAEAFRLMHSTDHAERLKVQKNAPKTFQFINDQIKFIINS
Bead autofluor: flagged as autofluorescent in microsphere protease counterscreen | compound autofluorescence counterscreen, microsphere flow cytometry; hits give high values | fluorescence intensity (no concentration beside the values) | hit rate 3.1% among 360,000; in the data active = fluorescence intensity above about 16000; inconclusive = no clear call, values can overlap the other calls
BoNT F protease: BoNT/F light chain protease inhibitors, primary screen, biochemical, flow cytometry, MLPCN library. Multiplex microsphere protease cleavage assay. inhibition, % at 10 µM. hit rate 0.22% among 360,000; in the data active = inhibition above about 35%, passing the limit was not always enough; inconclusive = no clear call, values can overlap the other calls; also: plate controls were buffer without enzyme for full effect and enzyme alone for no effect
BoNT-A LC inh2: BoNT/A light chain protease inhibitors, primary screen, biochemical, flow cytometry, MLPCN library; multiplex microsphere protease substrate cleavage; AID 588499, 2011; Botulinum neurotoxin type A light chain protease (Clostridium botulinum A str. ATCC 3502); hit rate 0.17% among 360,000; inhibition, % at 10 µM; also: plate controls were buffer without enzyme for full effect and enzyme alone for no effect
MazEF act: activators of E. coli MazEF toxin-antitoxin RNase, primary screen, biochemical, fluorescence, uHTS. FAM/BHQ RNA-DNA oligo cleavage fluorescence, 5 h. Endoribonuclease toxin MazF (Escherichia coli (strain K12)), P0AE70. hit rate 0.32% among 350,000. AID 504720, 2011. activation, % at 20 µM; in the data active = activation above about 50%
Starred values were filed as active, the others as inactive; ? = inconclusive; / = not tested or not shown; + = active, no number. Rule as the data show it, unless noted: active = inhibition above about 30%; inconclusive = no clear call, values can overlap the other calls; inactive = below that.

SMILES	Anthrax LF inh2	Bead autofluor	BoNT F protease	BoNT-A LC inh2	MazEF act
c1ccc2cc(OCCOCCOc3ccc4ccccc4c3)ccc2c1	-5	3258	0	0	-2
Cc1nc(N/N=C\c2ccc3c(c2)OCO3)sc1C	-1	4084	?	-2	11
COC(=O)CNC(=O)c1c(-c2c(Cl)cccc2Cl)noc1C	0	23118*	-1	2	3
O=C(CNC(=O)C1CCCCC1)NCCCO	-6	12861	-26	-4	6
Cc1ccc2c(c1)N(CCC(=O)NC1CCCCC1C)C(=O)CO2 (centres undefined)	-2	4458	2	1	5
CN(C(=O)c1nc(-c2ccccc2)n(-c2ccccc2)n1)C1CCS(=O)(=O)C1 (centres undefined)	1	5401	-4	-1	6
Cc1ccc(NC(=O)CSCC#N)cc1	-8	18468*	-12	?	4
COc1ccccc1NC(=O)C1CCN(C(=O)c2ccco2)CC1	1	3368	0	-4	16
COc1ccc(C(=O)NC2=NCCS2)cc1S(=O)(=O)N1CCOCC1	2	4197	-2	0	1
COc1ccc(OC)c(CN2CCN(C(=O)c3cc(S(=O)(=O)N4CCOCC4)ccc3C)CC2)c1	/	/	/	/	4
NS(=O)(=O)c1ccc(CCNC(=O)C2CCCCN2S(=O)(=O)c2ccccc2)cc1 (centres undefined)	-17	21340*	0	2	0
COC(=O)Nc1ccc(S(=O)(=O)N2CCCCCC2)cc1	-6	11195	-1	-1	1
O=C(CSc1nnc(-c2ccccc2F)n1C1CC1)N1CCCC1	-2	3761	-7	0	0
Cc1ccc(CSc2nc3c(c(=O)[nH]2)CCC3)cc1	-2	20993*	-4	?	1
CC(C)=CCC[C@H](C)C[C@@H]1CC2=C(C(=O)OC(C)(C)O2)[C@@H](c2ccc(F)cc2)O1	-5	5298	4	0	/
CC(C)(C)c1nnc(NC(=O)COc2ccc3c(c2)OCO3)s1	4	4152	-8	0	-15
O=C(NCc1cccnc1)/C(=C/c1ccc(-c2cccc(C(F)(F)F)c2)o1)NC(=O)c1ccccc1	-2	22544*	-9	?	9
Cc1c[nH]c2ccccc12	-4	5978	-1	0	10
Oc1[nH]c2ccccc2c1N=Nc1ccc(F)cc1	-2	2265	6	0	+
O=C(c1nn2cccnc2c1Cl)N1CCN(c2ccccc2)CC1	0	4170	6	0	0
COc1ccc(-n2c(SCC(=O)Nc3ccc(C(=O)O)cc3)nnc2-c2cccs2)cc1	4	4464	5	0	0
CCOc1ccc(OCCCC(=O)O)cc1	-2	20482*	-1	0	4
C=CCn1c(N)c(C(=O)OCC)sc1=S	4	9816	-14	-1	2
COc1ccc(/C=C/c2nc3sc4c(c3c(=O)o2)CCC4)cc1	4	3008	14	4	+
O=S(=O)(Nc1ccc(S(=O)(=O)N2CCCC2)cc1)c1ccccc1Br	-7	7853	1	-1	-1
SMILES	Anthrax LF inh2	Bead autofluor	BoNT F protease	BoNT-A LC inh2	MazEF act
COc1ccc(CCNC(=O)CC(=O)N/N=C\c2ccc(OCC(N)=O)cc2)cc1OC	2	3756	2	0	0
CC(C)(C)C1CCC(=NNc2ncc(C(F)(F)F)cc2Cl)CC1 (centres undefined)	-1	22794*	-2	?	-3
CCOc1ccc(N(CC(=O)Nc2ccc(OC)cc2)S(=O)(=O)c2c(C)noc2C)cc1	-16	4033	-3	0	7
CC(C(=O)Nc1ccc(Cl)cc1Cl)N1C(=O)NC2(CCCCCCC2)C1=O (centres undefined)	-6	3928	-6	0	2
OC(Cc1cccc(Br)c1)c1ncc(-c2cccc(C(F)(F)F)c2)[nH]1 (centres undefined)	-10	2883	0	0	/
Cc1ccccc1-c1noc(CCC(=O)NCC2CCCO2)n1 (centres undefined)	-2	22713*	6	3	14
C=CCn1c(N)c(C(=O)NCCC2=CCCCC2)sc1=S	-5	16404*	-4	-1	-3
O=C(CSc1ncnc2c1nnn2Cc1ccccc1F)NCC1CCCO1 (centres undefined)	3	5884	16	2	8
Cc1ccc2c(c1)[C@@H]1CN(C)CC[C@@H]1N2C(=O)Nc1cccc(C(F)(F)F)c1	-3	23738*	-5	-3	3
CC1(C)NC(=O)N(CC(O)CN2C(=O)NC(C)(C)C2=O)C1=O	-2	23204*	0	0	7
CC1CN(Cc2ccccc2)c2nc3c(c(=O)n(C)c(=O)n3C)n2C1 (centres undefined)	0	20687*	-1	?	6
CC(C)(C)C(=O)CN1CCN(C2c3ccccc3-c3ccccc32)CC1	-8	21967*	-8	-6	-8
O=C(c1sc2ccccc2c1Cl)N(Cc1ccco1)C1CCS(=O)(=O)C1 (centres undefined)	-3	23946*	-4	?	3
CCCn1nnnc1NC(=O)CSc1ccc(Cl)cc1	-1	9078	-6	-1	0
O=C(CCCCCN1C(=O)c2ccccc2C1=O)Nc1ccc(S(=O)(=O)N2CCCCC2)cc1	-1	21502*	2	?	-10
O=C(Cn1cc([N+](=O)[O-])cn1)Nc1ccn(Cc2c(F)c(F)c(F)c(F)c2F)n1	-1	22598*	-1	0	-12
O=S(CC(O)COCc1ccc(Cl)cc1)c1ccccn1 (centres undefined)	2	21318*	2	3	3
Cc1nn(Cc2cccc(C(=O)N3N=C(C(F)F)CC3(O)C(F)F)c2)c(C)c1[N+](=O)[O-] (centres undefined)	0	24863*	-6	-4	-2
CC(C)OC(=O)CSc1nnc(-c2ccc(Cl)cc2Cl)n1N	-1	22841*	2	1	5
CCCC(=O)c1cc(F)c(N2CCN(C(=O)OCC)CC2)cc1C	0	8786	-10	0	3
Cc1ccc(Cl)cc1N(CC(=O)NC(C)c1ccccc1)S(C)(=O)=O (centres undefined)	-9	3955	8	-1	9
CN(C)c1ccc(/C=C/[N+](=O)[O-])cc1	22	5524	48*	50*	-14
CCCCn1c(N)c(N(CCC(C)C)C(=O)c2oc3ccc(OCC)cc3c2C)c(=O)[nH]c1=O	-1	6541	-3	2	-15
CNS(=O)(=O)c1ccc(OC)c(-c2nnc3c4ccccc4c(C)nn23)c1	3	2635	-3	0	6
COc1ccc(OC)c(NC(=O)CCN2C(=O)c3ccccc3C2=O)c1	-16	3373	6	-1	8
